Measurements taken from PubChem BioAssay.

Molecular target: Voltage-gated potassium channel subunit beta-2 (Rattus norvegicus) (UniProt P62483)
Experiment: KvBeta enzyme negative modulators, primary screen, biochemical, NADPH fluorescence (AID 622);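 also: slope of raw intensity against log time taken from 70 to 1610 s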
Conditions: recombinant KvBeta, 4-cyanobenzaldehyde reduction, at 10 µM, stronger effect = higher value;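 active = fluorescence slope higher than the sample average by over 3 SD (cut at about -0.22 in these data, passing the limit was not always enough); inactive = the rest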

Sequence of Voltage-gated potassium channel subunit beta-2 (Rattus norvegicus) (P62483 whole entry, looked up): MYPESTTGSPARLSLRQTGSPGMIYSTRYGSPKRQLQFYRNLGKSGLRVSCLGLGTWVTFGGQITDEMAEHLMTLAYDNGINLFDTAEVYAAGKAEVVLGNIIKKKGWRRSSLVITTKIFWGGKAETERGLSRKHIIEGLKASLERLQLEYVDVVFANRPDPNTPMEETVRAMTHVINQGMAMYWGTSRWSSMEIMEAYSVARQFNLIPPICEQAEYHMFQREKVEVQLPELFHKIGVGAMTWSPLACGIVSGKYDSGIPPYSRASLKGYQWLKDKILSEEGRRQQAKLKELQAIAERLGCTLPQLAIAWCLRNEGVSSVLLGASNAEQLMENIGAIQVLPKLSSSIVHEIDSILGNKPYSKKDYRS

Fluorescence slope, inactive:
Cc1ccc(C)c(S(=O)(=O)NCc2ccc(C(=O)N3CCN(C)CC3)cc2)c1 -0.332, COc1ccc(S(=O)(=O)N2CCN(C3CCCCCCC3)CC2)cc1 -0.533, O=C1NCCCc2c1no[n+]2[O-] -0.584, Cc1ccc(S(=O)(=O)Cc2ccc(C(=O)NCCCN3CCN(C)CC3)o2)cc1 -0.517, COC(=O)c1[nH]c2cccc(C)c2c1NC(=O)CN1CCCc2ccccc21 -0.45, Cc1ccccc1NC(=O)c1ccc(NC(=O)c2ccco2)cc1 -0.462, CCC(C)OC(=O)n1ccc(C(=O)Nc2nccs2)n1 (stereo not given) -0.575, O=C(CCCn1c(=O)c2sccc2n(Cc2ccc(F)cc2)c1=O)NCc1ccco1 -0.583, O=C(Nc1ccc(CN2CCCCC2)cc1)c1ccc2c(c1)OCO2 -0.473, COc1cc(C(=O)N2c3ccccc3CC2C)cc(OC)c1OC (stereo not given) -0.296, COC(=O)c1ccc(CSc2ncnc3c2nnn3-c2ccc(OC)cc2)o1 -0.577, Cc1ccc2nc(CSc3nnc(-c4ccco4)n3-c3ccccc3)cc(=O)n2c1 -0.567, Cc1nc(-c2cnn(-c3ccccc3)c2)c2cc(C)oc2n1 -0.572, COC(=O)CN1C(=O)C2(C(C#N)=C(N)Oc3c2c(C)nn3-c2ccccc2)c2ccccc21 (stereo not given) -0.475, CC(=O)c1c(C)nc(C)nc1NC(=O)Cc1ccccc1 -0.566, O=C1c2ccccc2C(=O)N1OCc1ccccc1 -0.608, CS(=O)(=O)N(CC(=O)NCc1ccccn1)c1ccc2c(c1)OCCO2 -0.515, CCOc1ccc(NC(=O)CN2CCN(CC(=O)Nc3ccc(F)c(F)c3)CC2)cc1 -0.435, CCNC(=O)Cn1cnc2c1c(=O)n(C)c(=O)n2C -0.617, COc1ccccc1C(=O)Nc1c2c(nn1-c1cccc(C)c1C)CS(=O)(=O)C2 -0.492, COc1ccc(-c2nc(N)nc(C)c2Oc2ccccc2Br)c(O)c1 -0.496, CCc1ccc(NC(=O)c2cc(-c3ccco3)on2)cc1 -0.44, CCOC(=O)N1CCC(N(C(=O)Nc2ccc(Cl)c(Cl)c2)C(C)CC)CC1 (stereo not given) -0.489, Cc1ccc(C)c(-n2c(Cc3cc(=O)[nH]c(=O)[nH]3)nnc2SCC(=O)NCc2ccco2)c1 -0.549, CC(C)(C)OC(=O)N1CCOCCOCCN(C(=O)OC(C)(C)C)CCOCCOCC1 -0.579, O=C(Nc1ccc(N2CCCC2=O)cc1)c1cccc(F)c1 -0.461, CCOC(=O)C1CCN(Cc2ccc(C(=O)OC)cc2)CC1 -0.595, COc1ccc(OCC(=O)N2CCN(C(=O)c3cccs3)CC2)cc1 -0.57, Cn1cnnc1SCC(=O)NCc1cccc(C(F)(F)F)c1 -0.532, COC(=O)Cn1c(C)nc2c(sc3nc(C)cc(C)c32)c1=O -0.603, CC1=C(C#N)C(=O)NC(C)(C)C1 -0.413, Cn1c(=O)c(C(=S)NC(=O)C2CC2)c(N)n(Cc2ccccc2)c1=O -0.48, CCCc1[nH]nc2c1C(c1cccc(OC(=O)c3ccco3)c1)C(C#N)=C(N)O2 (stereo not given) -0.471, CC(C)c1ccc(-c2nc(N3CCCCC3)[nH]c(=O)c2C#N)cc1 -0.478, Cn1cc(CC(=O)Nc2cccc(C#N)c2)c2ccccc21 -0.47, CCCN(CCC)CCNC(=O)C(NS(=O)(=O)c1ccc2c(c1)CCC(=O)N2)c1ccccc1 (stereo not given) -0.555, O=c1c2ccccc2sn1-c1ccc(S(=O)(=O)N2CCCCC2)cc1 -0.271, Cc1ccc(-n2c(=O)[nH]c3c(C(N)=O)nc(CC(C)C)nc32)cc1 -0.536, CN1CCN(C(=O)CN(Cc2ccc(Cl)cc2)S(C)(=O)=O)CC1 -0.535, CCOC(=O)c1sc(NC(=O)CSc2nnc(-c3ccco3)n2CC)c(C(=O)OCC)c1C -0.565
